From PubChem BioAssay

test: small molecules captured by biotinylated probe aFGF2 – biochemical, small-molecule microarray, fluorescence 635/667, stem cell growth factor project, primary screen (AID 1067); details: higher = more signal;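 note: measures binding of biotinylated aFGF2 protein to printed compounds on slides; z-score merges feature fluorescence and signal-to-noise across triplicate slides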

| SMILES | composite z-score |
| --- | --- |
| CC1CC/C=C\[C@H]2OC34C=CCN(c5ccc6ccccc6c5)C(=O)[C@H]3N(C(CO)C(C)C)C(=O)[C@@H]4C2C(=O)O1 (stereo partly specified) | -0.0598 |
| COCCOC(=O)N1C(=O)[C@@]2(c3cc(C#CCC(C(=O)OC)C(=O)OC)ccc31)[C@H](c1ccc(OCCO)cc1)N1[C@H](c3ccccc3)[C@H](c3ccccc3)OC(=O)[C@H]1[C@@H]2C(=O)N1CCN(c2ncccn2)CC1 | -0.0431 |
| CCOC(=O)[C@H]1C/C=C/C[C@H](C(=O)OCC)C(=O)O[C@H]2[C@@H](OC)O[C@H](CO)[C@@H](OC(=O)Nc3ccc(OC)cc3)[C@@H]2OC1=O | 0.0386 |
| O=C1O[C@@H](c2ccccc2)[C@@H](c2ccccc2)N2[C@@H](c3ccc(O)cc3)[C@]3(C(=O)Nc4ccc(C#CC5=CCCCC5)cc43)[C@@H](C(=O)N3CCN(c4ncccn4)CC3)[C@H]12 | -0.0287 |
| CCCCN1CC=CC23O[C@@H]4/C=C\CCC(C)OC(=O)C4[C@H]2C(=O)N(CCCCCCO)[C@@H]3C1=O (stereo partly specified) | -0.0712 |
| CCOC(=O)C[C@H]1[C@H](OC(=O)c2ccc(-c3ccccc3)cc2)[C@@H](NC(=O)c2ccc3ccccc3n2)c2cc(OCCCO)ccc2N1C(=O)c1ccccc1 | -0.0996 |
| COc1ccc(NN2C(C(O)c3ccccn3)C=CC3C(=O)N(C4CCCCC4)C(=O)C32)cc1 (stereo unspecified) | 0.0944 |
| COc1cc(OC)c(C(O)C2C=CC3C(=O)N(c4ccccc4)C(=O)C3N2Nc2ccc(C#N)cc2)cc1Br (stereo unspecified) | 0.353 |
| COc1ccc([Si](C)(C)[C@H]2[C@H](CCn3cc([C@H](O)c4ccccc4)nn3)O[C@@]3(C(=O)N(Cc4ccc(N5CCOC5=O)cc4)c4ccccc43)[C@@H]2C)cc1 | -0.204 |
| CCCCC(CC)C(O)C1C=CC2C(=O)N(c3ccccc3)C(=O)C2N1Nc1ccc([N+](=O)[O-])cc1 (stereo unspecified) | 0.141 |

test: small molecules captured by biotinylated probe aFGF10 – biochemical, small-molecule microarray, fluorescence 635/667, stem cell growth factor project, primary screen (AID 1071); details: higher = more signal;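 note: score merges 667 nm spot intensity and signal to noise from triplicate slides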

| SMILES | composite z-score |
| --- | --- |
| C[C@]1(C(=O)NCCN2CCOCC2)c2ccccc2C(=O)N(Cc2ccc(OC(F)(F)F)cc2)[C@H]1c1ccc(CO)cc1 | -0.735 |
| [N-]=[N+]=Nc1ccccc1[C@@H]1OC(c2ccc(OCCCO)cc2)=N[C@]1(CCS(=O)(=O)c1ccccc1)C(=O)NCCN1CCOCC1 | 0.664 |
| CC(C)CN1C(=O)[C@@]2(Cc3ccccc31)c1ccccc1C(=O)N(Cc1ccccc1C(F)(F)F)[C@H]2c1ccc(CO)cc1 | 0.2 |
| C=CC[C@]1(C(=O)N(C)C)N=C(c2ccc(OCCCO)cc2)O[C@H]1c1ccccc1N=[N+]=[N-] | 0.567 |
| COc1cc2c(cc1OC)CN(C(=O)[C@H]1[C@@H]3C(=O)O[C@@H](c4ccccc4)[C@@H](c4ccccc4)N3[C@@H](c3ccc(OCCO)cc3)[C@]13C(=O)Nc1ccc(C#CC4(O)CCCCCC4)cc13)CC2 | 0.326 |
| COCCCNC(=O)[C@@H]1c2ccccc2C(=O)N(Cc2ccccc2C(F)(F)F)[C@H]1c1ccc(CO)cc1 | -0.445 |
| C=CC[C@]12N=C(c3ccc(OCCCO)cc3)O[C@H]1c1ccccc1N(C)C2=O | 0.21 |
| CCCC[C@@H]1C[C@H]1[C@@H](NC(=O)c1cccnc1)c1ccc(-c2ccccc2)cc1 | -0.522 |
| C[C@@H]1ON(c2ccc(C(=O)OC(C)(C)C)cc2)[C@H](c2ccc(Br)cc2)[C@H]1C(=O)N1C(=O)OC[C@H]1Cc1ccccc1 | 0.552 |
| CC(C)CCC[C@@H](C)[C@H]1CC[C@@]2(C)C3=C(CC[C@]12C)[C@@]1(C)CC[C@H](OC(=O)c2ccc(Br)cc2)C(C)(C)C1CC3 (stereo partly specified) | 0.541 |
| COc1cc2c(cc1O)C(C)N(Cc1cc3c(cc1Br)OCO3)CC2 (stereo unspecified) | 0.0663 |
| COc1c(C)cc(-c2cc3c(c(Cc4ccccc4)n2)[Si](C(C)C)(C(C)C)OC3)cc1C | -0.108 |
| CN(C)CCCN1C(=O)[C@@]2(c3ccc([N+](=O)[O-])cc3)CC(=O)N(CC34CC5CC(CC(C5)C3)C4)[C@@H]2c2ccc(CO)cc21 | 0.0318 |
| CO[C@H]1O[C@H](CO)[C@@H](OC(=O)Nc2ccc(C(F)(F)F)cc2)[C@H](OC(=O)Nc2ccc3c(c2)OCO3)[C@H]1OC(=O)Nc1ccc2c(c1)OCO2 | 0.794 |
| NC(=O)NCC#Cc1ccc2c(c1)[C@]1(C(=O)N2)[C@H](C(=O)Nc2nc3ccccc3s2)[C@H]2C(=O)O[C@H](c3ccccc3)[C@H](c3ccccc3)N2[C@@H]1c1ccc(O)cc1 | 0.604 |
| COCCOC(=O)N1C(=O)[C@@]2(c3cc(C#CC4(O)CCCCCC4)ccc31)[C@H](C(=O)N1CCCCCCC1)[C@H]1C(=O)O[C@H](c3ccccc3)[C@H](c3ccccc3)N1[C@@H]2c1ccc(OCCO)cc1 | 1.2 |
